High-throughput results deposited in PubChem BioAssay by National Center for Advancing Translational Sciences (NCATS).
Sampled rows, rich in hits. Any-hit rate of the full collection: about 9.4%.
Rab9 prom act – activates the Rab9 promoter; actives 2.8% (n = 320,000); Huh7 Rab9 promoter-luciferase reporter, luminescence, 24 h; Potency, µM (highest dose often 9.22 µM), most hits filed as activators; note: nearly all actives have a fitted effect of over 60% in size
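Luciferase signal after 10 min detection reagent at ambient indicates Rab9 promoter upregulation; stably transfected Huh7 cells were treated 24 h with compound in DMSO at 37 °C, 5% CO2.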
ELG1 repair inh – inhibitors of ELG1-dependent DNA repair in HEK293T cells. HEK293T ELG1-luciferase reporter, luminescence, 16 h; DNA damage induced by 5-fluorouridine. Potency, µM (highest dose often 46.1 µM), hits mostly inhibitors. actives 2.3% (n = 330,000). AID 504467; note: nearly all actives have a fitted effect of over 55% in size
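Overnight (16 hr) co-exposure of 2,000 cells/well to 5-fluorouridine and compound at 37 °C preceded detection. Luciferase was quantified via ONE-Glo luminescence; loss of signal denotes inhibition.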
ELG1 genotoxic – induces genotoxicity in HEK293T cells with luciferase-tagged ELG1; HEK293T ELG1-luciferase reporter, luminescence, 16 h; Potency, µM (top dose mostly 46 µM), hits mostly activators; actives 1.3% (n = 330,000); note: nearly all actives have a fitted effect of over 60% in size
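ELG1-luciferase HEK293T cells, 2,000/well; compound pinned in; 16 hr, 37 °C, 5% CO2; ONE-Glo, 30 min RT; luminescence on CCD imager.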
FLuc counter – counter-screen for miR-21 project: firefly luciferase inhibitors or activators; P08659; actives 6.9% (n = 360,000); purified FLuc, Km substrates, luminescence inhibition; Potency, µM (titrated, usually from 57.5 µM), most hits filed as inhibitors; AID 588342; note: nearly all actives have a fitted effect of over 55% in size
Target sequence (P08659 whole entry, looked up): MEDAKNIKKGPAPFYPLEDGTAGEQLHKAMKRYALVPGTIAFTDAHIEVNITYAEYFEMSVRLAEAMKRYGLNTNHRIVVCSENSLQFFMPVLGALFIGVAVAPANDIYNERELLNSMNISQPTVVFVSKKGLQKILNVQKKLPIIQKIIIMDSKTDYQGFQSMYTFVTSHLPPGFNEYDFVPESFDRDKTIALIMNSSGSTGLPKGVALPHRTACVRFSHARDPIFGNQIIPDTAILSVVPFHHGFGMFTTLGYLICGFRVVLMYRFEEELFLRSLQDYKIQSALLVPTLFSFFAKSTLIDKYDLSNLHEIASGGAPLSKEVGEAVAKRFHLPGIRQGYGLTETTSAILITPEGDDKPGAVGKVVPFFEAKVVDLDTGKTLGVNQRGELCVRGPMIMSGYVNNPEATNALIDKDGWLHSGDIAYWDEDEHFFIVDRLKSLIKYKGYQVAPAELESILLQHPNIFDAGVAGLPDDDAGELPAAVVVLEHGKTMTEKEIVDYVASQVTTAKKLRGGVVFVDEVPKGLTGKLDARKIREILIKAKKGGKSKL
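Purified P. pyralis luciferase, 10 nM final, with Km-level 10 uM D-luciferin and 10 uM ATP in 50 mM Tris acetate pH 7.5, 10 mM Mg acetate, 0.01% Tween-20, 0.05% BSA; 6-point qHTS titration about 60 µM downward; luminescence read.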
NPC1 promoter act – NPC1 promoter activation | Huh7 NPC1 promoter luciferase reporter, 24 h | AID 485313 | Potency, µM (doses to about 9.22 µM), hits mostly activators | actives 2.4% (n = 320,000); note: nearly all actives have a fitted effect of over 60% in size
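Huh7 reporter cells (NPC1 promoter driving luciferase) are dosed with compound for 24 h at 37 °C, 5% CO2; luciferase detection reagent is then added and luminescence measured after 10 min at ambient temperature.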
SMN2 splice up – SMN2 splice variant enhancement | HEK293 SMN2-luciferase splicing reporter, luminescence, 30-36 h | Potency, µM (titrated, usually from 46.1 µM), most hits filed as activators | actives 2.8% (n = 210,000) | AID 1458; note: nearly all actives have a fitted effect of over 55% in size
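HEK293 cells carry an SMN2 minigene-luciferase reporter in which exon 7 inclusion puts luciferase in frame. Cells were seeded at 2000 cells/well, attached for 10-12 hours, then exposed to compounds for 30-36 hours at 37C before ONE-Glo luminescence.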
Numbers stand for hits; . = inactive; ? = inconclusive; / = no result shown; [ ] = dose if it differs, or a comment. Calls come from the whole dose curve; as a rule, active = well fitted curve in the direction sought with a large enough effect; inconclusive = small, poorly fitted or top-dose-only effect, or another doubt; inactive = no such curve, though single readings can be large; an effect the other way counts as inactive or inconclusive.

SMILES	Rab9 prom act	ELG1 repair inh	ELG1 genotoxic	FLuc counter	NPC1 promoter act	SMN2 splice up
CCOc1ccccc1Nc1nc(-c2cccnc2)cs1	.	.	.	?	.	/
COc1ccc2nc(NC(=O)CN(C)S(=O)(=O)c3cccs3)sc2c1	.	?	.	17µM	.	.
CC(C)c1ccc(NC(=S)N2CCCC2)cc1	2.2µM	?	?	24µM	2.5µM	/
COc1ccc(CCNC(=O)c2cc([N+](=O)[O-])cc([N+](=O)[O-])c2)cc1OC	.	?	.	.	.	/
O=C(COC(=O)/C=C/c1ccc(OC(F)F)cc1)Nc1cccc(S(=O)(=O)N2CCCC2)c1	.	.	.	19µM	.	/
O=C(N/N=C/c1ccco1)c1ccc(NC(=O)c2ccccc2Cl)cc1	.	.	.	.	.	.
COc1ccc(CC(=O)Nc2cccc(-c3csc(C)n3)c2)cc1	.	?	.	?	.	.
COc1ccc(N2C(=O)C(CC(=O)Nc3ccc(Cl)cc3)N(Cc3ccc4c(c3)OCO4)C2=O)cc1 (configuration not stated)	/	/	/	.	/	.
O=C(COc1cccc(Cl)c1)Nc1nc(-c2ccc(S(=O)(=O)N3CCOCC3)cc2)cs1	.	23µM	.	.	.	.
Cn1c(=O)n(CCOc2ccc([N+](=O)[O-])cc2)c2ccccc21	.	.	.	?	.	/
Cc1ccc(C(=O)Nc2ccccc2C(=O)NC(CC(=O)O)C(=O)O)cc1 (configuration not stated)	.	?	.	15.1µM	.	.
Cc1ccc2nc(-c3ccccn3)[nH]c2c1	0.35µM	?	?	1.3µM	?	/
NC(=O)c1cccnc1Nc1cccc(F)c1	.	.	.	.	.	.
Cc1ccc(C(=O)c2oc3ccccc3c2NC(=O)Cc2coc3cc(C)ccc23)cc1	/	/	/	.	/	.
COCCn1c(CN2CCN(c3cccc(Cl)c3)CC2)nc2c1c(=O)n(C)c(=O)n2C	.	14.6µM	.	.	.	.
COc1cccc(C(=O)Nc2sc3c(c2C#N)CCN(C(C)=O)C3)c1	.	.	?	15µM	.	.
c1ccc(COc2ccc(OCCOCCn3cncn3)cc2)cc1	1.26µM	?	5.17µM	8.49µM	1.41µM	8.91µM
COc1cccc(CNC(=O)Cc2ccc(NC(=O)N3CCSc4ncccc43)cc2)c1OC	/	/	/	.	/	/
Cc1ccc(NC(=O)c2cnn(-c3ccccc3)c2C)cc1C	0.63µM	?	?	0.34µM	0.4µM	/
COc1cccc(/C=C/C(=O)Nc2ccc3nc(N4CCN(C)CC4)cc(C)c3c2)c1OC	/	/	/	?	/	.
O=C(CCCN1C(=O)c2cccnc2Oc2ccc(Cl)cc21)NCc1ccccc1F	/	/	/	.	/	/
O=[N+]([O-])c1ccc(C[n+]2cccc3ccccc32)cc1	.	.	.	.	.	.
COc1ccc(-c2ccc(SCC(=O)c3cccs3)nn2)cc1OC	.	.	.	19µM	.	?
CN(C)c1ccc(N/C=C/C(=O)c2ccccc2)cc1	3.16µM	?	0.731µM	0.269µM	2.82µM	3.16µM
Clc1ccc(C#Cc2cccnc2)cc1	.	?	.	13.5µM	.	/
SMILES	Rab9 prom act	ELG1 repair inh	ELG1 genotoxic	FLuc counter	NPC1 promoter act	SMN2 splice up
O=C(N=Nc1c(O)[nH]c2ccc(F)cc12)c1ccc(NS(=O)(=O)c2cccs2)cc1	.	.	.	?	.	/
CC(C)OCCCNc1ncnc2c1cnn2-c1ccccc1	0.45µM	?	.	4.3µM	1.4µM	.
COc1ccc(NC(=S)NC(=O)c2ccccc2Cl)cc1	?	?	.	?	.	/
COc1ccc(NCC(=O)N/N=C/C=C\c2ccccc2)cc1	.	.	.	?	.	.
COC(=O)c1ccc(N/C=C/C(=O)c2ccc(OC)c(OC)c2)cc1	.	?	?	.	.	.
Cn1nnc2c(N3CCCCC3)ncnc21	/	/	/	.	/	/
COc1ccc(CNC(=O)C2CCCN(C(=O)c3cnn(-c4ccc(F)cc4)c3-n3cccc3)C2)cc1 (configuration not stated)	/	/	/	.	/	/
COc1cc(/C=N/Nc2ncc(C(F)(F)F)cc2Cl)cc(OC)c1O	.	13µM	.	.	.	.
COc1ccccc1-c1cc(C(=O)NC2CCCC2)no1	?	?	?	19µM	?	/
CN(c1ccc(C(=O)NCCSCc2c(F)cccc2Cl)cc1)S(C)(=O)=O	.	13µM	.	.	.	/
COc1ccccc1CO/N=C/NC(=O)c1c(OC)ccnc1Oc1ccc(F)cc1	.	?	.	.	.	.
CCN(CC)C(=O)c1sc2c(c1C)c(=O)n(CCc1ccccc1)c(=O)n2Cc1ccc(F)cc1Cl	/	/	/	.	/	/
O=C(O)/C=C/c1cnc2ccccc2n1	.	.	.	.	.	.
Cc1ccc(N2CC(NC(=O)C3CC3)CC2=O)cc1C (configuration not stated)	/	/	/	.	/	/
O/N=C/c1ccc(OCc2ccccc2)c(Cl)c1	3.5µM	?	16µM	4.8µM	?	11µM
CCCOC(=O)c1ccc(NC(=O)c2ccc(Br)o2)cc1	.	?	?	17µM	.	.
O=C(NCCc1ccc(Cl)cc1)c1ccc2c(c1)OCCO2	0.316µM	?	2.31µM	1.2µM	0.398µM	/
COc1ccc(C(=O)Nc2nc3ccccc3s2)c(OC)c1	.	3.7µM	.	0.015µM	?	/
C[C@H]1CCCC2(CC[N+](C)(CCC[N+](C)(C)C)CC2)C1 (some centres not stated)	/	/	/	/	/	.[9.22 µM]
COc1ccccc1CNC(=O)c1cccn1-c1nnc(N2CCCC2)s1	/	/	/	.	/	/
Cc1ccc2nc(-c3ccccc3)cc(C(=O)NNC(=O)c3csc(N4CCOCC4)n3)c2c1	.	6.51µM	.	?	.	/
c1ccc(-c2cc(-c3ccccc3)c3c(n2)-c2ccccc2OC3)cc1	/	/	/	?	/	.
O=C(O)c1ccc2c(c1)C(=O)N(Cc1ccco1)C2=O	.	.	.	.	.	/
COC(=O)c1cc(NC2(c3ccccc3)C(=O)c3ccccc3C2=O)cc(C(=O)OC)c1	/	/	/	.	/	/
NNC(=O)CS(=O)(=O)Nc1ncccn1	/	/	/	/	/	.[9.22 µM]
O=C(CCc1ccccc1)N(Cc1cccnc1)c1nc2c(F)cc(F)cc2s1	/	/	/	.	/	/
CSc1ccc(-c2cc(=O)c3ccccc3o2)cc1	?	?	9.2µM	4.8µM	.	11µM
O=C(CN1C(=O)C2(SCC(=O)N2c2ccccc2)c2ccccc21)Nc1ccccc1C(F)(F)F (configuration not stated)	/	/	/	.	/	/
CCOc1ccccc1NC(=O)N1c2ccccc2Sc2ccccc21	/	/	/	.	/	?
